Compounds with a hit are over-represented: about 14% of the library has one in this group of screens.
Pf growth 96h: P. falciparum growth inhibition at 96 hour, primary screen for plastid delayed-death inhibitors | P. falciparum luciferase reporter growth, 96 h | Potency, µM (series often up to 28.7 µM), for the others: top-dose activity change, negative = inhibition, usual class: inhibitors | 6.9% of 320,000 active | AID 504834; note: potency is the fitted concentration of half-maximal effect
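Compounds incubated with erythrocytes infected by luciferase-expressing P. falciparum (2% hematocrit, 0.05% parasitemia final) for 96 hours, 37 C in 5% CO2. Growth inhibition scored as decreased luciferase luminescence.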
Marburg entry inh: blocks Marburg virus binding to or entry into cells | Potency, µM (series often up to 37.8 µM), without a hit: top-dose activity change, negative = inhibition, actives largely listed as inhibitors | Marburg virus pseudotyped entry inhibition, cell reporter | AID 540276 | 1.8% of 300,000 active; calls by dose curve; tested in HEK293 cells; note: potency is the fitted concentration of half-maximal effect
HCMV antiviral: blocks human cytomegalovirus replication; HFF cells, HCMV-luciferase reporter, 72 h; stronger effect = lower value; activity change, negative = inhibition, % at 57.5 µM; 4.5% of 410,000 active; AID 1259415; in the data active = activity change below about -60%; inconclusive = no clear call, values can overlap the other calls; inactive = above about -39%
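After 16 h attachment at 37C, HFF cells received test compound and HCMV-luciferase (1 PFU/cell); reporter luminescence read 72 h later, data normalized against buffer-only and known inhibitor Salinomycin.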
HCV inh: inhibitors of hepatitis C virus infection; Huh7.5.1 HCVcc-Cre infection, luciferase reporter, 44 h; 3.4% of 340,000 active; Potency, µM (doses to about 41.8 µM), for the others: at the highest dose activity change, negative = inhibition, actives largely listed as inhibitors; note: potency is the fitted concentration of half-maximal effect
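Compounds are dispensed onto cells plated 4 h earlier at 1,000 per well, with HCVcc-Cre virus (about 0.5 moi) added next. Following 44 h of culture, luminescent signal is measured for 15 sec after 15 min with substrate at room temperature.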
Pf growth 48h: inhibits P. falciparum growth in the first generation, 48 h | AID 504832 | Potency, µM (doses to about 28.7 µM), for inactives: at the highest dose activity change, negative = inhibition, most hits filed as inhibitors | 5.9% of 310,000 active | P. falciparum luciferase growth in erythrocytes, 48 h; note: potency is the fitted concentration of half-maximal effect
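In quantitative HTS format, infected erythrocytes bearing luciferase-reporter parasites were treated for a single generation at 37 C. Luminescence after adding detection reagent served as the growth measure.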
Lassa entry inh: inhibitors of Lassa virus binding or cell entry. 1.2% of 300,000 active. Lassa virus pseudotype entry inhibition, cell reporter. AID 540256. Potency, µM (top dose mostly 37.9 µM), for inactives: at the top dose activity change, negative = inhibition, most hits filed as inhibitors; calls by dose curve; tested in HEK293 cells; note: potency is the fitted concentration of half-maximal effect; nearly all actives have a fitted effect of over 50% in size
An asterisk follows results filed as active; ? = inconclusive; / = no result shown; [ ] = dose if it differs, or a comment. Unless noted, calls come from the whole dose curve; as a rule, active = well fitted inhibition curve with a large enough effect; inconclusive = small, poorly fitted or top-dose-only effect, or another doubt; inactive = no such curve, though single readings can be large or run the other way. % is set by controls: 0 for no effect and ±100 for the full control effect.

SMILES	Pf growth 96h	Marburg entry inh	HCMV antiviral	HCV inh	Pf growth 48h	Lassa entry inh
CSc1ncc(Cl)c(C(=O)Nc2c(C)cccc2C)n1	4.1µM*	/	?	-12%	2%	/
CC(=O)Nc1ccc(N(C(=O)Cc2c[nH]c3ccccc23)C(C(=O)NC2CCCCC2)c2ccco2)cc1 (stereo unspecified)	2%	-16%	?	?	?	5.8µM*
COc1cc2ncc(C(=O)c3ccccc3)c(N3CCN(Cc4ccccc4)CC3)c2cc1OC	?	?	12	-22%	4.7µM*	-28%
CCOC(=O)N1CCC(NC(=O)c2ccc3c(c2)sc2nc(-c4ccccc4)cn23)CC1	-20%	11µM*	/	?	1.3µM*	?
CCCCCCCCN1C(=O)[C@@H](CC(=O)NCC2CCCCC2)C[C@@]2(C(=O)OC)C1=C[C@H](C1CCCC1)O[C@@H]2C	/	/	9	/	/	/
COc1ccccc1CN1CCN(Cc2nc(Cc3ccccc3)no2)CC1	12µM*	-7%[46.1 µM]	12	-16%	?	-20%
CCN(CC(=O)Nc1ccccc1C(F)(F)F)C(=O)C1CC(=O)N(Cc2ccccc2)C1 (stereo unspecified)	12%	4%	3	1%	?	-16%
O=C1CN(c2nc(-c3cccs3)nc3sc4c(c23)CCCC4)CCN1	?	?	0	5.6µM*	-22%	?
CCOc1cc(NS(=O)(=O)c2ccc(OC)cc2)c(OCC)cc1NC(=O)c1ccco1	12%	?	-97*	-5%	-3%	-13%
C=Cc1ccc(CSc2nc(-c3ccc(C)cc3)nc3c2Cc2c(CO)cnc(C)c2O3)cc1	/	/	-12	/	/	-1%[46.1 µM]
CCn1cc(C(=O)O)c(=O)c2cnc(N3CCN(C(=S)Nc4ccccc4)CC3)nc21	?	3%	-37	7%	0.12µM*	?
CCOC(=O)[C@@H]1[C@H]2COc3ccc(Br)cc3[C@@H]2N2C(=O)N(c3ccc(F)cc3)C(=O)[C@@]12C	/	/	20	?	/	/
CCN1C(=NCCN2CCOCC2)N[C@@H](CCc2ccccc2)C(C(=O)OC)=C1C	102%	/	/	/	?	/
CC1(C(=O)NS(=O)(=O)c2ccccc2Cl)CCN1C(=O)CC1CCCC1 (stereo unspecified)	/	/	-7	/	/	/
COc1cccc(-c2nc3nc(C)cc(C)n3c2NC2CCCC2)c1	/	/	30	/	/	/
Cc1cccc(C)c1N=CN1c2ccccc2-n2cccc2C1c1ccc([N+](=O)[O-])cc1 (stereo unspecified)	/	/	-6	/	/	/
O=C(N/N=C(\Cc1ncc[nH]1)c1ccccc1)c1cccnc1	?	?	?	?	9.3µM*	?
CCOC(=O)c1ccc(N2C(=O)c3[nH]nc(-c4ccc(OC)cc4)c3C2c2cccc(O)c2)cc1 (stereo unspecified)	/	?	-107*	/	/	?
O=C(Nc1cc2c(cc1C(=O)c1ccc(Br)cc1)OCCO2)c1ccc(Cl)cc1	/	/	-40	/	/	-13%[46.1 µM]
CCCOc1ccc(CNC(=O)c2cc3oc4ccccc4c3n2C)cc1	/	?	-86*	/	/	/
CCCCNc1c(-c2ccc(OC)c(SC3CCCCC3)c2)nc2ccc(Cl)cn12	/	/	-37	7%	/	/
COc1ccc(OCC(=O)Nc2cc(-c3ccccc3F)nn2-c2ccccc2)cc1	/	/	4	/	/	-27%[46.1 µM]
O=C(Nc1ccc2c(c1)[C@H]1C[C@@H](CC(=O)N3CCOCC3)O[C@@H](CO)[C@H]1O2)C1CCOCC1	/	/	-8	/	/	/
O=C(NCc1ccccc1)C12CC3CC(CC(C3)C1)C2	-23%	-5%	15	5%	/	3%
O=C(Oc1ccc(Nc2ncnc3ccccc23)cc1)c1cccnc1	12µM*	/	1	-13%	3%	/
c1ccc(N2CCN(Cc3ccnc4ccccc34)CC2)cc1	-2%	?	-83*	28µM*	-17%	-25%
Cc1cc(N2CCC(C(=O)NCCC(C)C)CC2)n2nc(C)c(-c3ccc(Cl)cc3)c2n1	/	0%[46.1 µM]	6	/	/	23%[46.1 µM]
COc1ccccc1NC(=O)Cn1nc(-c2ccc(C)cc2)c2c(c1=O)CCCC2	/	-2%[46.1 µM]	3	/	/	23%[46.1 µM]

High-throughput results: PubChem BioAssay, National Center for Advancing Translational Sciences (NCATS)
